Here are results for 62 molecules from PubChem BioAssay AID431 (Sanford-Burnham Center for Chemical Genomics, 2006).

Hit rate of the full screen: of about 63,000 compounds, about 1,100 (1.7%) were called active. The sample holds actives, similar compounds and a random draw of the others, so the mix is not that of the screen. Entries with a potency or affinity are not part of this list. A number with no mark means an inactive call.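 How the source made its calls: active means compounds whose percent cytotoxicity in the single-dose primary screen, scaled between solvent and toxic-drug controls, exceeds 50; inactive means the rest.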

This assay is described as follows: cytotoxicity in KRAS-transformed pancreatic duct cells, primary screen, cell-based, fluorescence, HTS (AID 431).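 Further: 0% = DMSO solvent wells and 100% = doxorubicin-treated wells.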 As to conditions: HPDE-C7K KRASV12 cells, Alamar Blue viability, 48 h; at 10 µM; stronger effect = higher value.
For the molecule `CSCc1nnc(NC(=O)c2ccc(S(=O)(=O)N(CC(C)C)CC(C)C)cc2)o1`, the cytotoxicity is 57.2% (active).
In the case of `C=CCn1c(O)c(C2=c3ccccc3=NC2=O)s/c1=N/c1nccs1` it was -2.3%; in that of `CCc1nnc(NC(=O)CN2CCN(c3ccccc3OC)CC2)s1`, -2.9%.
Consider `Cc1cc(C)c2nc(SCC(=O)N3CCCCC3)c(C#N)cc2c1`, for which the cytotoxicity is 2.7%.
On to `Oc1c(CN2CCc3ccccc3C2)cc(Cl)c2cccnc12`, for which the cytotoxicity is -1.6%.
In the case of `CN1CCN(C(=O)c2ccc3ccccc3c2)CC1` it was -8.1%.
In the case of `COCCCNC(=O)CS(=O)(=O)Cc1nc(-c2cccc(OC)c2)oc1C` it was -6.5%.
In the case of `CC1Cc2cc(-c3csc(NC(=O)Cc4cccs4)n3)ccc2N1S(C)(=O)=O` (configuration not stated) it was 61.4% (active).
As for `O=C(CSc1nnc(Cc2ccccc2)o1)N1CCc2ccccc21`, the cytotoxicity was -9.6%.
Consider `Cc1ccc(C(C)C)c(OCc2nnc3n2CCCCC3)c1`, for which the cytotoxicity is -8.3%.
In the case of `COCCn1c(-c2ccc(Cl)cc2)cnc1SCC(=O)NCc1cccs1`, the cytotoxicity is -6.5%.
The result for `Cc1ccc(C(c2nnnn2C(C)(C)C)N(Cc2ccco2)Cc2cccs2)cc1` (configuration not stated) reads 1.5%.
In the case of `Cn1c(=O)[nH]c(=O)c2c1nc(CN1CCN(c3cccc(Cl)c3)CC1)n2CCCc1ccccc1` it was 6%; in that of `Cc1cccc(OCC(=O)Nc2cc(C)ccc2O)c1`, -1.5%; in that of `CCC1CCCCN1CCNC(=O)C1CCN(S(=O)(=O)c2c(C)noc2C)CC1` (configuration not stated), -6.9%.
Take `Cc1ccc2cccc(OC(=O)c3ccc4c(c3)OCCO4)c2n1`: the cytotoxicity was 54.5% (active).
The result for `CCNc1nc(CC)nc2c1oc1ccccc12` reads -17.1%.
In the case of `CNc1cc(C)nc(-n2nc(C)cc2C)n1` it was -14.9%; in that of `CCOc1ccc(S(=O)(=O)Nc2cc(Cl)ccc2O)cc1`, 64.5% (active).
Take `COc1ccc(-c2cc(C(F)(F)F)nc(NC3CCCC3)n2)cc1OC`: the cytotoxicity is 8.8%.
For `Cc1ccc2ncccc2c1NS(=O)(=O)c1ccccc1`, the cytotoxicity is -4.5%.
On to `CCCCCOC(=O)c1ccc(NC(=O)c2ccco2)cc1`, for which the cytotoxicity was 80.3% (active).
The result for `CC1CCN(c2nc3c(c(=O)n(C)c(=O)n3C)n2CCSc2nc3ccccc3s2)CC1` reads -22%.
The result for `COc1ccc(Br)cc1C(=O)Nc1cccc(NC(=O)c2ccco2)c1` reads 0.2%.
With `Cc1ccc2c(c1)NC(=O)C(CC(=O)NCCN(C)C)O2` (configuration not stated), the cytotoxicity was -2.3%.
The result for `CC1Oc2ccccc2N(CC(=O)c2cccc(Cl)c2)C1=O` (configuration not stated) reads -8.4%; that for `COc1ccc(-c2cc(C(=O)O)c3ccccc3n2)c(OC)c1`, -13.5%; that for `O=S1(=O)C=C(Sc2nc3ccccc3s2)c2ccccc21`, 107% (active).
As for `COCCSc1ccccc1C(=O)Nc1nnc(C)s1`, the cytotoxicity was -9%.
Take `C=CCSC1=N/C(=C\c2ccc3c(c2)OCO3)C(=O)S1`: the cytotoxicity is 52.9% (active).
Consider `CCNc1nc(Oc2ccc(=O)n(-c3ccccc3)n2)nc(N2CCOCC2)n1`, for which the cytotoxicity is 4.3%.
Turning to `COc1ccccc1C1c2c(oc3ccc(Cl)cc3c2=O)C(=O)N1c1cc(C)on1` (configuration not stated), the cytotoxicity was -23.6%.
`CCn1c(=N)c(C(=O)NCc2cccnc2)cc2c(=O)n3cccc(C)c3nc21`: the cytotoxicity is 1.8%.
For the molecule `O=c1c2ccccc2nc(SCc2cc(F)cc3c2OCOC3)n1Cc1ccco1`, the cytotoxicity is -5.3%.
For the molecule `c1cncc(C2Nc3ccccc3-c3nc4ccccc4n32)c1` (configuration not stated), the cytotoxicity is 3.3%.
In the case of `O=c1cc(-c2ccccc2)[nH]c2nc3ccccc3n12` it was 31.4%.
The result for `CCc1nnc(NC(=O)c2ccc(S(=O)(=O)N3CCCCC3C)cc2)s1` (configuration not stated) reads -7.7%.
In the case of `COc1ccc(C(=O)N2CCN(c3cccc(Cl)c3)CC2)c(OC)c1` it was 50.5% (active); in that of `Cc1ccc(CNC(=O)CCCn2c(=O)[nH]c3ccccc3c2=O)cc1`, -8.5%.
Regarding `CC(=O)c1ccc(C(=O)Nc2nnc(-c3ccc(Cl)cc3)o2)cc1`, the cytotoxicity was 44.7%.
In the case of `COc1ccc(-c2csc(NC(C)=O)n2)cc1OC` it was 10.2%.
With `Clc1ccc(OCc2nn3c(C4CCCCC4)nnc3s2)cc1`, the cytotoxicity is 17.1%.
The result for `CC(C)CC(NC(=O)COc1ccccc1)C(=O)O` (configuration not stated) reads 5.6%; that for `COc1ccccc1NC(=O)N(Cc1ccco1)Cc1cc2c(C)ccc(C)c2[nH]c1=O`, 33.2%.
The result for `Cc1ccccc1NC(=O)c1c(F)c(F)c(F)c(F)c1F` reads -12%.
As to `COc1ccccc1C(=O)Nc1nnc(-c2ccc(Cl)cc2)o1`, the cytotoxicity is -0.6%.
Turning to `Cc1ccc(-c2nnn(CC(=O)N(Cc3cccs3)C(C(=O)NC(C)(C)C)c3ccco3)n2)o1` (configuration not stated), the cytotoxicity is -2.9%.
For the molecule `CCOc1ccc2[nH]c3c(N4CCN(c5ccccn5)CC4)ncnc3c2c1`, the cytotoxicity was 77.1% (active).
With `COc1ccc(-c2cn3cccnc3n2)cc1NC(=O)c1ccc(Br)o1`, the cytotoxicity was 8.3%.
For `COC(=O)C(C)NC(=O)C(C)NC(=O)OCc1ccccc1` (configuration not stated), the cytotoxicity was 8%.
The result for `CCS(=O)(=O)N1CCN(c2cccc(C)c2C)CC1` reads -2.5%; that for `CCOc1ccccc1NC(=O)N1C2CCCC1CC(NC(=O)C1CC1)C2` (configuration not stated), -3.2%.
In the case of `Cc1ccc(S(=O)(=O)N2CCN(S(=O)(=O)N3CCCCC3)CC2)c(C)c1` it was 6.6%.
With `COc1ccc2c(c1)c(=O)cc(C)n2CC(=O)NCc1ccco1`, the cytotoxicity is 6.1%.
For the molecule `CNC(=O)C1CCC(=O)N1Cc1ccc(C)cc1` (configuration not stated), the cytotoxicity was -0.7%.
The result for `CCNC(=O)C1CC(=O)N(Cc2ccc3c(c2)OCO3)C(=Nc2ccc(OCC)cc2)S1` (configuration not stated) reads 10%; that for `N#Cc1nc(COc2ccc(-c3ccccc3)cc2)oc1NCc1cccnc1`, 83.1% (active); that for `CCCCn1c(SCc2ncc(-c3ccccc3)o2)nc2cc(S(N)(=O)=O)ccc21`, 53.1% (active).
With `O=C(CCCC(=O)N(CC(=O)NC1CCCC1)Cc1ccc(F)cc1)Nc1ccccn1`, the cytotoxicity is 14.7%.
As to `COc1cccc(Oc2cn[nH]c2-c2ccc(O)cc2O)c1`, the cytotoxicity was 43.9%.
The result for `CN(C)CC(=O)c1ccc(-c2ccccc2)cc1` reads -1.7%; that for `COc1cc2nc(-c3ccccc3)nc(N3CCCC3)c2cc1OC`, 27.3%.
